Test results published in PubChem BioAssay (NCI).
The panel holds about 83,000 compounds, 20% with a hit somewhere; the sample as a whole holds those more often.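 A percent growth of 40 corresponds to 60% growth inhibition; 0 means no net growth; -100 means all cells died. Active threshold: below 10.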 Calls of active or inactive are those of the source.

Tests used:
Experiment in all cases: NCI-60 one-dose screen, 48 h (100 = growth as untreated, 0 = no growth, -100 = all killed)
Conditions in all cases: 10 µM unless noted
[1] = tested on: SK-MEL-2 melanoma
[2] = tested on: EKVX NSCLC
[3] = tested on: SN12C renal
[4] = tested on: UO-31 renal
[5] = tested on: TK-10 renal
[6] = tested on: ACHN renal
[7] = tested on: CAKI-1 renal
[8] = tested on: A498 renal
[9] = tested on: CCRF-CEM leukemia
[10] = tested on: MOLT-4 leukemia

Measured: growth

c1ccc(-c2nc(Nc3ccc(-c4nc5ccccc5[nH]4)cc3)nc(N3CCOCC3)n2)cc1
active: [1] -52.7% | [2] -66.9% | [3] -62.8% | [4] -60.6% | [5] -58.1% | [6] -58.9% | [7] -89.4% | [8] -83.4% | [9] -15.7% | [10] -37.8%

O=C(NO)c1ccc(Cn2c(=O)n(CCc3ccc(O)cc3)c(=O)c3ccccc32)cc1
active: [9] 9.36%
inactive: [1] 74.5% | [2] 76.7% | [3] 79% | [4] 88.6% | [5] 84.7% | [6] 91.1% | [7] 95.2% | [8] 45.7% | [10] 15.9%

CCN1CCN(C(=O)[C@@]2(C)CC[C@]3(C)CC[C@]4(C)C(=CC(=O)[C@@H]5[C@@]6(C)CC[C@H](OCCC#N)C(C)(C)[C@@H]6CC[C@]54C)[C@@H]3C2)CC1
inactive: [1] 93.5% | [2] 85.7% | [3] 83.1% | [4] 69.8% | [5] 93.4% | [6] 98.3% | [7] 80.2% | [8] 101% | [9] 63.4% | [10] 62.8%

O=C(/C=C/c1cccc(O)c1)c1ccccc1O
inactive: [1] 84.1% | [2] 86.9% | [3] 83.7% | [4] 73.9% | [5] 121% | [6] 86.9% | [7] 50.4% | [8] 106% | [9] 47.1% | [10] 66.9%

Cn1cc(-c2nc(-c3cn(C)c4ncccc34)cs2)c2cc(F)ccc21
inactive: [1] 31.1% | [2] 55.3% | [3] 46% | [4] 51.1% | [5] 46.3% | [6] 47.4% | [7] 20.8% | [8] 44.8% | [9] 40% | [10] 35.6%

C=C1C(=O)O[C@H]2[C@H]1CC/C(Cn1cc(-c3ccc(F)cc3)nn1)=C\CC[C@@]1(C)O[C@@H]21
active: [3] -13.6% | [4] -80.8% | [5] -92.9% | [6] -19.7% | [7] -12.9% | [9] -36.6% | [10] -25.4%
inactive: [1] 14.9% | [2] 68.4% | [8] 27.4%

Cn1cc(-c2nc(-c3c[nH]c4ncccc34)cs2)c2cc(F)ccc21
inactive: [1] 28.3% | [2] 14.5% | [3] 51.3% | [4] 29.4% | [5] 23.2% | [6] 24.1% | [7] 12.8% | [8] 42.3% | [9] 25.8% | [10] 23.9%

COc1cnc2c(c1)C(=O)c1c-2n(CCCNCCN2CCOCC2)c(=O)c2cc([N+](=O)[O-])ccc12
inactive: [1] 19% | [2] 15.8%
active: [3] 4.54% | [4] -85.8% | [5] -0.695% | [6] -69.6% | [7] -29.5% | [8] -86.7% | [9] 2.23% | [10] -1.41%

COc1ccc(/C=C/C(=O)NCCO)cc1
inactive: [1] 103% | [2] 98.7% | [3] 108% | [4] 84.6% | [5] 92% | [6] 101% | [7] 90.8% | [8] 85% | [9] 104% | [10] 101%

C=C(C)[C@@H]1CC[C@]2(C(=O)O)CC[C@]3(C)[C@H](CC[C@@H]4[C@@]5(C)C/C(=C/c6ccc(OC)cc6)C(=O)C(C)(C)[C@@H]5CC[C@]43C)[C@@H]12
inactive: [1] 38.1% | [3] 18% | [4] 12.6% | [5] 24.5% | [6] 19.6% | [7] 23.8% | [8] 49.6% | [9] 24% | [10] 15.3%
active: [2] 9.53%

NCCNc1nc(-c2ccccc2)nc2nc(-c3ccccc3)oc12
inactive: [1] 107% | [2] 102% | [3] 80.6% | [4] 69.6% | [5] 119% | [6] 79% | [7] 73.9% | [8] 90% | [9] 91.5% | [10] 73.6%

Fc1ccc(NCc2nnc(-c3ccc(Cl)cc3)o2)cc1
inactive: [1] 85.5% | [2] 77% | [3] 79.4% | [4] 54.3% | [5] 126% | [6] 78.7% | [7] 69.8% | [8] 77.2% | [9] 74.6% | [10] 49.6%

Cc1cc(C)nc(NC(N)=NCCc2ccccc2)n1
inactive: [1] 38.4% | [2] 59.7% | [3] 45.1% | [4] 69.2% | [5] 75.6% | [6] 46.9% | [7] 93.6% | [8] 86.9% | [9] 45.3% | [10] 47.7%

O=C1C(=O)N(CCCCn2cc(-c3ccccc3)nn2)c2ccccc21
inactive: [1] 122% | [2] 93.9% | [3] 94.3% | [4] 75.3% | [5] 136% | [6] 103% | [7] 92% | [8] 110% | [9] 97.2% | [10] 101%

CCCCN1CCCCn2c1nc1c2c(=O)n(C)c(=O)n1C
inactive: [1] 91.9% | [2] 105% | [3] 102% | [4] 93.1% | [5] 103% | [6] 107% | [7] 95.5% | [8] 96.3% | [9] 113% | [10] 96.6%

COc1cc(NC(C)CN(CC(C)C)C(C)C)c2ncccc2c1 (stereo not given)
inactive: [1] 113% | [2] 105% | [3] 104% | [4] 87.6% | [5] 120% | [6] 99.3% | [7] 98.6% | [8] 97.6% | [9] 114% | [10] 96.6%

Cn1c2c(Cl)c(Cl)ccc2c2c(C#N)c[nH]c(=O)c21
inactive: [1] 97.3% | [2] 98.9% | [3] 95.9% | [4] 89.9% | [5] 119% | [6] 93.4% | [7] 71.1% | [8] 89.5% | [9] 39.2% | [10] 95.7%

N#CC1=C(N)Oc2ccc3ccccc3c2C1c1ccccc1 (stereo not given)
inactive: [1] 49.7% | [2] 39% | [3] 42.2% | [4] 44.9% | [5] 121% | [6] 37.3% | [7] 23.3% | [8] 21.5% | [9] 20.7% | [10] 32.6%

C=CC(=O)N[C@H](Cc1ccc(-c2cc(Cl)cc(Cl)c2)cc1)[C@H](O)[C@@H](O)C(=O)O
inactive: [1] 90% | [2] 90% | [3] 98.5% | [4] 86.8% | [5] 81.7% | [6] 101% | [7] 84% | [8] 80.6% | [9] 80.2% | [10] 102%

CCN(CC)c1ccc(/C=C/c2cc(C)c3ccccc3n2)cc1
inactive: [1] 72.9% | [2] 92.8% | [3] 60% | [4] 66.6% | [5] 70.3% | [6] 60.8% | [7] 51.9% | [8] 51.7% | [9] 53.4% | [10] 23.5%

COc1ccc(-c2cc(-c3c(C)oc4cc5occc5c(OC)c4c3=O)nc(N)c2C#N)cc1OC
inactive: [1] 60.7% | [2] 92.8% | [3] 77.6% | [4] 45.2% | [5] 77.1% | [6] 65.6% | [7] 38.9% | [8] 23.7% | [9] 43.8% | [10] 30.9%

Cn1cc(-c2csc(-c3c[nH]c4ccc(F)cc34)n2)c2cccnc21
inactive: [1] 41.2% | [2] 60.4% | [3] 64.5% | [4] 77.1% | [5] 69.7% | [6] 48.8% | [7] 36.9% | [8] 27% | [9] 39.7% | [10] 46.7%
